# In the library only some 3.5% were active in any assay of this set; here they are far more common.
# GPR151 ag: activators of human GPR151 | Q8TDV0 | PathHunter beta-arrestin GPR151 cells, luminescence | activation, % at 11.2 µM | 650,000 compounds, 1% hits | AID 1508602; in the data active means activation above about 4.9%
# TEAD-YAP block: TEAD-YAP interaction inhibition. 640,000 compounds, 1.4% hits. HEK-TIYL cells, TEAD-Gal4/YAP UAS-luciferase luminescence. inhibition, % at 9.12 µM; in the data active means inhibition above about 32%
# FBW7 activator: human FBW7 E3 ligase activation, primary screen; AID 1259310; normalized activity (activation), % at 26.1 µM; AlphaScreen FBW7–phospho-cyclin E peptide binding, activator screen; Q969H0; 650,000 compounds, 0.13% hits; in the data active means normalized activity above about 1.9%;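 further: purified mutant Fbw7 with reduced substrate affinity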
# Target sequence (Q969H0 whole entry, looked up): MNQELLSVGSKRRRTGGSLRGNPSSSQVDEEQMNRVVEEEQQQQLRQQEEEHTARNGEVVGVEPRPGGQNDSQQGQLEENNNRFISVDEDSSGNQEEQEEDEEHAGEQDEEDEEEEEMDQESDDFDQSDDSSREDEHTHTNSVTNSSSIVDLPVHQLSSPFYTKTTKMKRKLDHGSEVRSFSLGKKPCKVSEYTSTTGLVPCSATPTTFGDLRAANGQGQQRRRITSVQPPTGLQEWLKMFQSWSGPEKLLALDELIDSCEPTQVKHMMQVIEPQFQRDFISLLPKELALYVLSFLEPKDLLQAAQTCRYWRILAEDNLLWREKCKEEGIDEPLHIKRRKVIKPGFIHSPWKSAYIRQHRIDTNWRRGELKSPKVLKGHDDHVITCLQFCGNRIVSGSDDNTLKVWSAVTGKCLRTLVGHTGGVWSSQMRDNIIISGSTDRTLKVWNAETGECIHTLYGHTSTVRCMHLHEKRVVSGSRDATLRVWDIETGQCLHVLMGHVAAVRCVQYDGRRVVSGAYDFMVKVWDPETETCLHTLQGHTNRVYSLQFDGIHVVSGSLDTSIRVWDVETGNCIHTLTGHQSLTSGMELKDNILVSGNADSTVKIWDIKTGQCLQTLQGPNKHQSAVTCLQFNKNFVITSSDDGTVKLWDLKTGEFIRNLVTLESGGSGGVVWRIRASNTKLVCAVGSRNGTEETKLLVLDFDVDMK
# MITF inh: inhibitors of human MITF. O75030. AlphaScreen MITF homodimerization, bead proximity signal. inhibition, % at 2.6 µM. 650,000 compounds, 0.91% hits. AID 1259374; in the data active means inhibition above about 50%
# Numbers stand for hits; – = inactive; · = no result given.
SMILES,GPR151 ag,TEAD-YAP block,FBW7 activator,MITF inh
CCc1ccc(-c2nc(CSCC(=O)N3CCN(c4ccccn4)CC3)c(C)o2)cc1,–,35,–,–
CC1=C(C(=O)N2CCCCC2)C(c2ccc(Cl)c([N+](=O)[O-])c2)C2=C(CC(C)(C)CC2=O)N1 (configuration not stated),–,–,–,–
NC(=O)c1c(NC(=O)CSc2nc(-c3ccccc3)cn2N)sc2c1CCC2,–,35.8,–,–
CC(=O)Nc1ccc(-n2c(C)ccc2C)c(C(=O)O)c1,–,–,–,57
O=S(=O)(NCc1cccnc1)c1ccc(Cc2ccc(S(=O)(=O)NCc3cccnc3)cc2)cc1,–,51,–,–
CC1=C(C(=O)N2CCCCC2)C(c2ccc(C(F)(F)F)cc2)C2=C(CCCC2=O)N1 (configuration not stated),–,–,–,–
O=C(Nc1ccc(S(=O)(=O)N2CCCCC2)cc1)c1ccc(CN2CCc3ccccc3C2)cc1,–,65.0,–,–
CCOCCOC(=O)c1[nH]c2c(c1C)C(=O)CC(c1ccco1)C2 (configuration not stated),–,51.2,–,–
Fc1ccc(Cn2cc(/C=N/n3cnnc3)c3ccccc32)cc1,–,–,–,–
COc1ccc(OC)c(CNC(=O)c2nccnc2C(=O)O)c1,–,–,–,–
CC(=O)Nc1nnc(SCC(=O)n2c3c(c4ccccc42)CCCC3)s1,–,–,–,–
CCCOC(=O)CN1C(=O)c2ccc(C(=O)OCCC)cc2C1=O,–,–,–,–
COc1cc(Nc2nc(-c3ccc(C(N)=O)cc3)nc3c2ncn3Cc2ccc(C(F)(F)F)cc2)cc(OC)c1OC,–,53,–,–
C=CCn1c(C)c(/C=C(/C#N)C(=O)OCC)c2ccccc21,–,–,–,–
CCOC(=O)N1CCN(c2c(NCc3cccnc3)c(=O)c2=O)CC1,–,–,–,–
Cc1sc(N)nc1-c1ccc2c(c1)CC(C)N2S(C)(=O)=O (configuration not stated),–,–,–,–
Cc1cc(NC(=O)c2cccc(Cl)c2)no1,–,–,–,–
Cc1ccc2c(=O)cc(-c3cc(C(=O)O)cc4c3OCOC4)oc2c1,–,–,–,–
COc1ccc(C2c3[nH]c4ccccc4c3CCN2C(=O)CNC(C)=O)c(C)c1C (configuration not stated),–,–,–,–
CCc1ccc(NC(=S)N(Cc2ccccc2)Cc2cccs2)cc1,–,53.7,–,–
COc1ccc(C(=O)Nc2cccc(OC(=O)c3cc(S(=O)(=O)N4CCOCC4)ccc3Cl)c2)cc1,–,55,–,–
O=C(NCCN1CCCC1)c1cc(C2COc3ccccc3O2)nc2ccc(-c3cn[nH]c3)cc12 (configuration not stated),–,–,–,–
COc1cc(N2CCOCC2)ccc1Nc1cc(NCc2ccccc2)c(C(F)(F)F)cn1,–,–,–,–
Cc1nc2ccc([N+](=O)[O-])cc2s1,–,–,–,–
O=C1OC(c2cccc(F)c2)=N/C1=C\c1ccccc1,–,36,–,–
SMILES,GPR151 ag,TEAD-YAP block,FBW7 activator,MITF inh
COc1ccc(-c2cc(-c3ccc(OC)cc3)c(C#N)c(SCc3ccccc3C)n2)cc1,–,–,–,–
COc1ccccc1C(=O)N/N=C/c1ccc([N+](=O)[O-])s1,–,48.6,–,–
CCN(CC)C(=O)C1CCCN(Cc2cccc(OC)c2OC)C1 (configuration not stated),–,–,–,–
Cc1ccc(C)c(NC(=O)CN(C)S(=O)(=O)c2cnc[nH]2)c1,–,–,–,–
O=C(NCc1ccccc1)c1ccc2nc(Nc3ccc(-n4ccnc4)cc3)sc2c1,–,36,–,–
CCOc1ccccc1NS(=O)(=O)c1c(C)[nH]c(=O)[nH]c1=O,–,–,–,–
CC/C(=N\NC(=O)CNc1ccccc1C)c1ccccc1,–,–,–,–
COc1cc(Cl)cc(/C=N/NC(=O)c2cccc(F)c2)c1O,–,69.7,–,–
COCCn1c(C)c(C)n2c3c(=O)n(Cc4ccccc4F)c(=O)n(C)c3nc12,–,–,–,–
CCOC(=O)c1ccccc1NC(=O)c1ccoc1C,–,–,–,–
CCOC(=O)C(CCCOc1ccc(Cl)cc1)C(=O)OCC,–,–,–,–
Clc1nc(NC2CCCC2)c2ccccc2n1,–,60,–,–
O=C1N=C(N2CCOCC2)S/C1=C/C=C/c1ccccc1,–,45,–,–
Cc1ccc(NC2OC(C)C(O)C(O)C2O)cc1C (configuration not stated),–,–,2.5,–
O=S(=O)(NCc1ccco1)c1ccc(Oc2ccc(S(=O)(=O)NCc3ccco3)cc2)cc1,–,48,–,–
CC(=O)Oc1ccc2c(=O)c(-c3ccc4c(c3)OCCCO4)coc2c1,–,67,–,–
c1ccc2c(c1)Cn1nc(-c3c[nH]c4ccccc34)nc1-2,–,77,–,–
COc1cccc(C(=O)N2CCN(Cc3cc(OC)c(OC)c(OC)c3)CC2)c1,–,–,–,–
C=CCCC(=O)NCC1Cc2c(ccc3cc(-c4ncccn4)ccc23)O1 (configuration not stated),–,–,–,–
COc1ccc(-n2nnc3c(N4CCN(C(=O)CC5CCCCC5)CC4)ncnc32)cc1,–,–,–,–
Cc1c(C(=O)OCc2ccccc2)[nH]c2c1C(=O)CC(c1ccco1)C2 (configuration not stated),–,56.8,–,–
C1=C(N2CCCC2)CCCC1=[N+]1CCCC1,–,42,–,–
CC(=O)Nc1ccc(Nc2ccnc(Nc3ccc(C(F)(F)F)cc3)n2)cc1,–,59.8,–,–
COc1ccccc1OCCN1C(=O)C(=O)c2cc(Br)ccc21,–,34,–,–
Cn1cc(-c2nc(Nc3ccc(-n4cnc(N5CCC(O)CC5)n4)cc3)ncc2Cl)cn1,–,72,–,–
SMILES,GPR151 ag,TEAD-YAP block,FBW7 activator,MITF inh
O=C(O)CCC/C=C\C[C@@H]1CO[C@H](C(F)(F)F)O[C@@H]1c1ccccc1O,–,·,2.2,–
CN(Cc1ccccc1)c1nnc(NC(=O)NCc2ccccc2)s1,–,47,–,–
CC(=O)Nc1ccccc1NC(=O)COc1ccc(C)c(C)c1,–,–,–,–
CCOC(=O)C1CCN(C(=O)CC(C)=O)CC1,–,–,–,–
CCCCC[C@H](O)/C=C/[C@H]1C(=O)C[C@H](O)[C@@H]1CCCCCCCO,–,·,·,–
Cc1cc(C)cc(NC(=O)CSc2nc(C)cc(=O)[nH]2)c1,–,–,–,–
O=C(O)c1ccc([N+](=O)[O-])c2c1NC(c1ccc([N+](=O)[O-])cc1)C1CC=CC21 (configuration not stated),–,–,–,85
CCN1CCN(Cc2nnnn2Cc2ccco2)CC1,–,–,–,–

# Assay outcomes deposited in PubChem BioAssay by The Scripps Research Institute Molecular Screening Center.
